Activity calls are given as the source filed them. How the calls were made is not given here.
What follows are molecules tested on Aerobactin synthetase IucA (Klebsiella pneumoniae, hypervirulent) (assay: biochemical IucA inhibition screen of LOPAC library by absorbance (AID 1346212;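 further: 100% = no compound wells and 0% = no enzyme wells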)). Details: IucA enzyme assay, absorbance (OD) readout; active compounds read low;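 tested at 8 µM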.

Row | Compound | remaining activity
1 | Cc1oncc1C(=O)Nc1ccc(C(F)(F)F)cc1 | 110% (inactive)
2 | NC1=NCC2c3ccccc3Cc3ccccc3N12 (stereo not given) | 91.6% (inactive)
3 | CNCCC(Oc1ccccc1C)c1ccccc1 (stereo not given) | 102% (inactive)
4 | CN1CCc2cc(O)c(O)cc2C(c2ccccc2)C1 (stereo not given) | 105% (inactive)
5 | Cn1ccc2cc3c(cc21)CCN3C(=O)Nc1cccnc1 | 102% (inactive)
6 | C/C(=C\c1ccc(C(=O)O)cc1)c1ccc2c(c1)C(C)(C)CCC2(C)C | 97.8% (inactive)
7 | O=C(CCNNC(=O)c1ccncc1)NCc1ccccc1 | 115% (inactive)
8 | CN1CC(=O)NC1=NC(=O)Nc1cccc(Cl)c1 | 98.9% (inactive)
9 | COc1cc(C(=O)OCCCN2CCCN(CCCOC(=O)c3cc(OC)c(OC)c(OC)c3)CC2)cc(OC)c1OC | 116% (inactive)
10 | CCCCCCCCCCCCCCCCCCNC(=O)OCC(COP(=O)([O-])OCC[n+]1ccsc1)OC (stereo not given) | 126% (inactive)
11 | Cc1nc(N=Nc2cc([N+](=O)[O-])ccc2Cl)c(COP(=O)(O)O)c(C=O)c1O | 117% (inactive)
12 | COc1cc(C(O)CO)ccc1OS(=O)(=O)O (stereo not given) | 99.3% (inactive)
13 | CC(C)(C)c1ccc(/C=C/C(=O)Nc2ccc3c(c2)OCCO3)cc1 | 107% (inactive)
14 | C#C[C@]1(O)CC[C@H]2[C@@H]3CCC4=Cc5nc6nc7ccccc7n6cc5C[C@]4(C)[C@H]3CC[C@@]21C | 123% (inactive)
15 | C#Cc1ccc2c(c1)C(=O)N(C)Cc1c(C(=O)OCCCc3nc(C(=O)O)c4n3-c3ccc(C#C)cc3C(=O)N(C)C4)ncn1-2 | 97.1% (inactive)

From PubChem BioAssay
